Experimental data reported in the supplement of paper PMC9588786.
Counter-ions that a name gives are not always drawn. ± gives the standard deviation of the averaged measurements.

Tested on: HT-1080
Assay: relative cell viability with RSL3 co-treatment (fraction of control); higher = stronger protection from RSL3-induced ferroptosis (higher viability)
Conditions: 10 µM
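Also: viability read as CCK-8 absorbance at 450 nm in cells co-exposed to the GPX4 inhibitor RSL3, relative to a 0.01% DMSO vehicle control.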

| SMILES | relative cell viability |
| --- | --- |
| O=C(Nc1cccc(Cl)c1)Nc1ncc(CCNc2ncnc3ccsc23)s1 [SNS-314 Mesylate] | 0.217 ± 0.015 |
| COCCOc1cnc2ccn([C@H](C)c3nnc4c(F)cc(-c5cnn(C)c5)cn34)c(=O)c2c1 | 0.7767 ± 0.0058 |
| C=CC(=O)Nc1cccc(Nc2nc(Nc3ccc(NC4CN(CCF)C4)cc3OC)ncc2C(F)(F)F)c1 | 0.443 ± 0.068 |
| COc1cc(CCc2cc(NC(=O)c3ccc(N4CC(C)NC(C)C4)cc3)n[nH]2)cc(OC)c1 (stereo not drawn) | 0.673 ± 0.14 |
| CNS(=O)(=O)C[C@H]1CC[C@H](N(C)c2[nH]cnc3nccc2-3)CC1 [Oclacitinib] | 0.927 ± 0.075 |
| Cc1cnc(NC(=O)Nc2cc(Br)c(C)cc2OC[C@@H]2CNCCO2)cn1 | 0.447 ± 0.17 |
| Cc1cc([C@@H](C)Nc2ccccc2C(=O)O)c2nc(N3CCOCC3)cc(=O)n2c1 | 0.593 ± 0.18 |
| O=C(Nc1cc(C(F)(F)F)cc(C(F)(F)F)c1)c1cc(Cl)ccc1O | 0.537 ± 0.06 |
| CN1CCN(c2nc(C3=C(c4c[nH]c5ccccc45)C(=O)NC3=O)c3ccccc3n2)CC1 [Sotrastaurin] | 0.903 ± 0.042 |
| Cc1c(NC(=O)c2ccc(C(C)(C)C)cc2)cccc1-c1cn(C)c(=O)c(Nc2ccc(C(=O)N3CCOCC3)cc2)n1 | 0.647 ± 0.1 |
| CC1(C)CNc2cc(NC(=O)c3cccnc3NCc3ccncc3)ccc21 [Motesanib Diphosphate (AMG-706)] | 0.533 ± 0.21 |
| O=C(O)CCC(=O)Nc1ccc(Br)cn1 [Bikinin] | 0.723 ± 0.14 |
| C[C@]1(O)C[C@@H](c2nc(-c3ccc4ccc(-c5ccccc5)nc4c3)c3c(N)nccn32)C1 [Linsitinib (OSI-906)] | 0.587 ± 0.029 |
| COc1ccc(CNC(=O)Nc2ncc([N+](=O)[O-])s2)cc1 | 0.45 ± 0.03 |
| Clc1ccc(Nc2nnc(Cc3ccncc3)c3ccccc23)cc1 [Vatalanib (PTK787) 2HCl] | 0.827 ± 0.047 |
| Cc1cc(F)c(Nc2ncnc3cc(OCc4ccccc4)ccc23)cc1O | 0.797 ± 0.021 |
| Cn1c(=O)c(F)c(Nc2ccc(I)cc2F)c2c(=O)n(C[C@@H](O)CO)cnc21 | 0.71 ± 0.017 |
| CC[C@H](CO)Nc1nc(NCc2ccccc2)c2ncn(C(C)C)c2n1 [Roscovitine (Seliciclib,CYC202)] | 0.793 ± 0.12 |
| COc1ccc(-c2cc3c(C)nc(N)nc3n([C@H]3CC[C@H](OCCO)CC3)c2=O)cn1 | 0.597 ± 0.16 |

| SMILES | relative cell viability |
| --- | --- |
| CCCCCCCCc1ccc(CCC(N)(CO)CO)cc1 [Fingolimod (FTY720) HCl] | 0.253 ± 0.1 |
| COc1ccc(Cl)cc1NC(=O)Nc1cc(C)nc2ccccc12 | 0.71 ± 0.017 |
| CN(C)Cc1cccc(N=C(c2ccccc2)c2c(O)[nH]c3cc(C(=O)N(C)C)ccc23)c1 | 0.79 ± 0.044 |
| CO[C@@H](C)Cn1c(=O)n(C)c2cnc3ccc(-c4cncc(C(C)(C)O)c4)cc3c21 | 0.457 ± 0.13 |
| COc1cc2ncnc(Nc3ccc(Cl)cc3F)c2cc1OC | 0.757 ± 0.14 |
| O=C(Nc1ccccc1C(=O)NC1CCCCNC1=O)c1cc2ccccc2s1 (stereo not drawn) | 0.803 ± 0.011 |
| CN1CCN(c2ccc3nc(-c4c(N)c5c(F)cccc5[nH]c4=O)[nH]c3c2)CC1 [Dovitinib (TKI-258, CHIR-258)] | 0.827 ± 0.1 |
| Cc1cnc(Nc2ccc(OCCN3CCCC3)cc2)nc1Nc1cccc(S(=O)(=O)NC(C)(C)C)c1 | 0.433 ± 0.093 |
| COc1cc(N2CCC(N(C)C)CC2)ccc1Nc1ncc(Cl)c(Nc2ccccc2P(C)(C)=O)n1 | 0.36 ± 0.082 |
| O=C1NC(=O)/C(=C/c2cccc(C(F)(F)F)c2)S1 | 0.807 ± 0.015 |
| C[C@H](NC(=O)/C(C#N)=C/c1cccc(Br)n1)c1ccccc1 | 0.807 ± 0.13 |
| FC(F)c1nc2ccccc2n1-c1nc(N2CCOCC2)nc(N2CCOCC2)n1 | 0.723 ± 0.14 |
| O=C1NC(=O)/C(=C/c2ccc(-c3ccc(F)cc3O)o2)S1 | 0.75 ± 0.052 |
| C1=N/C2=N/c3ccc(OCCN4CCCC4)c(c3)COC/C=C/COCc3cccc(c3)C(=C1)N2 [Pacritinib (SB1518)] | 0.467 ± 0.096 |
| CNC(=O)c1cc(COc2nnc(Nc3ccc(Cl)cc3)c3ccoc23)ccn1 [Telatinib] | 0.623 ± 0.057 |
| C=CC(=O)Nc1ccc(CN2C(=O)N(c3cc(OC)cc(OC)c3)Cc3cnc(Nc4ccc(N5CCN(C)CC5)cc4)nc32)cc1 | 0.56 ± 0.01 |
| CCN1/C(=C/C(C)=O)Sc2ccc(OC)cc21 | 0.76 ± 0.1 |
| COc1ccc(F)c(F)c1C(=O)c1cnc(NC2CCN(S(C)(=O)=O)CC2)nc1N | 0.577 ± 0.15 |
| c1cc(-c2cnn3cc(-c4ccc(OCCN5CCCCC5)cc4)cnc23)ccn1 [Dorsomorphin 2HCl] | 0.463 ± 0.18 |
